Measurements from PubChem BioAssay (NCI).
The panel holds about 83,000 compounds, 20% with a hit somewhere; the sample as a whole holds those more often.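 Plates (96-well) were seeded with cells, treated with compound at one concentration, and incubated for 48 hours before percent growth was determined.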 A number with no mark means an inactive call. Active and inactive are the calls of the source. Rule for the calls: active = growth percent below 10; inactive = the rest.

Each compound was assayed on SNB-75 CNS (assay: NCI-60 one-dose screen, 48 h (100 = growth as untreated, 0 = no growth, -100 = all killed)). Details: 10 µM unless noted.

Compared with `CC1CCN(C(=O)OCc2nc3nc(Cl)nc(N4CCOCC4)c3[nH]2)CC1`, `COc1ccc(-c2nc(SC)nc(N3CCOCC3)c2C#N)cc1` is higher in growth: 14.8% for the first, 60.5% for the second.

Going from `COc1cc(C2CC(c3cccc(Nc4ccncc4)c3)=NN2c2cc(Cl)cc(Cl)c2)cc(OC)c1OC` (stereo unspecified) to `COc1ccccc1-c1c(-c2ccc(Cl)cc2)c2cc3c(cc2[nH]c1=O)OCCO3`, the growth rises from 25.9% to 88.6%.

First: COC(=O)Nc1ccc(NC(=O)OC)cc1
Second: CC(C)(O)C1CCCN1C(=O)c1ccccc1I (stereo unspecified)
The growth of the first is lower: 80% for the first, 100% for the second.

Compared with `CC(=O)NCCCS(=O)(=O)O`, `O=S(=O)(NCCNc1nccc(-c2c(-c3ccc(F)c(O)c3)nc3sccn23)n1)c1ccccc1` is higher in growth: 98.7% for the first, 137% for the second.

First: CC(C)Sc1nc(NN)c(C#N)c(-c2ccccc2)n1
Second: COc1ccc(-c2nc(SCC(C)C)nc(N/N=C(/C)c3ccc(OC)c(OC)c3)c2C#N)cc1
The growth of the first is higher: 92.7% for the first, 80.2% for the second.

Going from `COc1cc2nnn3c4ncccc4c(N=O)c3c2cc1OC` to `O=C(N/N=C/c1ccc(F)cc1)c1ccccc1Nc1cccc(C(F)(F)F)c1`, the growth rises from 79.8% to 99.5%.

`Cc1c([N+](=O)[O-])cc(C(C)(C)C)cc1[N+](=O)[O-]` was tested, and the growth was 89.4%.

For `COc1ccc(C(=O)c2cc3c(N)c(C(=O)Nc4cccc(Cl)c4C)sc3nc2C)cc1`, the growth was -7.69% (active).
With `Cn1c(COC(=O)NCCN2CCOCC2)nc2c(N3CCOCC3)nc(-c3ccccc3)nc21` the growth was -3.92% (active).
`O=C(OCc1nc2nc(Cl)nc(N3CCOCC3)c2[nH]1)n1ccnc1` was tested, and the growth was -14.2% (active).
